CR mimetic SO: yeast age-related superoxide inhibition as caloric restriction mimetic; AID 2690; superoxide response (% of plate mean), % at 10 µM; 330,000 compounds, 0.18% hits; S. cerevisiae aged cells, superoxide DHE fluorescence; stronger effect = lower value;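 active = superoxide response under a set limit, about three screen SD below normal, cut at about 65% in these data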;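 also: yeast aged for seven days with compound at 30 °C before DHE staining; 100% = average MFI of all compound-treated wells on the plate with controls excluded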
M18AAP inhibitor: blocks P. falciparum M18 aspartyl aminopeptidase; 290,000 compounds, 1.2% hits; inhibition, % at 7.35 µM; recombinant PfM18AAP, H-Glu-NHMec fluorogenic cleavage;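 active = inhibition above the campaign mean inhibition over all tested compounds plus 3 SD, cut at about 28% in these data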;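 also: 0% = plate median of test compound wells and 100% = 2 mM ZnCl2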
ALR inh: inhibitors of human sulfhydryl oxidase ALR; AID 485317; 290,000 compounds, 3.8% hits; purified ALR, DTT oxidation, H2O2 HRP-luminol luminescence; inhibition, % (test concentration not listed); P55789;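 active = mean replicate inhibition above about 79%, with every replicate also reaching it, limit read from the data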
Target sequence (P55789 whole entry, looked up): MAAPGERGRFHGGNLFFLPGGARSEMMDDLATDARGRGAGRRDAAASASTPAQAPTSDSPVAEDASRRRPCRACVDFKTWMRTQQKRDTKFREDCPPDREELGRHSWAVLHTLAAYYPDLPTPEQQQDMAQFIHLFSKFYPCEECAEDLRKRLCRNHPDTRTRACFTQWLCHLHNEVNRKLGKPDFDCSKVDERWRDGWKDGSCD
A3A deaminase: human APOBEC3A DNA deaminase inhibition. P31941. recombinant A3A, FAM/TAMRA ssDNA deamination fluorescence. inhibition, % at 20 µM. 330,000 compounds, 0.41% hits. AID 493011;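 active = at least 40% inhibition at 20 µM here, with at most 30% in a related deaminase screen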;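 also: plate controls were A3A with DMSO for no effect and wells lacking A3A enzyme for full effect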
Target sequence (P31941 whole entry, looked up): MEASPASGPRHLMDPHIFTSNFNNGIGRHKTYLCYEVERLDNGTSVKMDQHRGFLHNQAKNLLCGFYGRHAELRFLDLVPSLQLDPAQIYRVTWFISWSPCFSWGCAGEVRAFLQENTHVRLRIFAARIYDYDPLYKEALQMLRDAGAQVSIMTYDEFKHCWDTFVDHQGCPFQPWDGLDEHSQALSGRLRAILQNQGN
NRP1-CendR mod: modulators of CendR peptide binding to human neuropilin-1; inhibition, % at 25 µM; FAM-RPARPAR peptide binding to NRP-1, fluorescence polarization; O14786; 360,000 compounds, 0.85% hits;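 active = inhibition or corrected inhibition above about 18%, plus a signal ratio from 0.5 to 1.5, limit read from the data, passing the limit was not always enough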
APOBEC3G inh: inhibitors of human APOBEC3G DNA deaminase; recombinant A3G, ssDNA deamination FAM/TAMRA fluorescence; inhibition, % at 20 µM; 330,000 compounds, 0.28% hits;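 active = inhibition of at least 40% at 20 µM, with no more than 30% in the related APOBEC3A deaminase screen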;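 also: plate controls were DMSO wells with A3G for no effect and wells lacking A3G enzyme for full effect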
Active calls of the source: *; / = no result shown. Shown are actives, neighbours in structure and some others; about 5.2% of the full set was active somewhere.

SMILES	CR mimetic SO	M18AAP inhibitor	ALR inh	A3A deaminase	NRP1-CendR mod	APOBEC3G inh
CC(=O)CSc1cc(-c2ccccc2)nc2ncnn12	105	3	98*	-5	4	-6
Cc1ccc2nc(N3CCOCC3)c(C=O)c(=O)n2c1	107	2	-94	4	1	-6
O=C(O)C1CCN(c2ccc(S(=O)(=O)N3CCCCC3)cc2[N+](=O)[O-])CC1	/	/	/	1	-5	-5
Cc1ccc2c(c1)N(CCC(=O)NCc1ccco1)C(=O)CO2	95	-2	-7	-1	4	-6
O=S(Cc1cc(Sc2ccccc2)nc(-c2ccccc2)n1)c1ccccc1 (stereo not drawn)	106	-14	-1	-3	2	-1
CCOC(=O)COc1cccc2c(=O)n(CC(=O)N3CCCc4ccccc43)ccc12	97	3	97*	-2	4	-1
COc1ccc(S(=O)(=O)N2CCCC2)cc1OC	101	0	-6	-5	20	-13
O=C1C[C@@H](c2ccc(O)cc2)Oc2cc(O)cc(O)c21	120	4	100*	-3	-4	9
COc1cc(NS(=O)(=O)c2c(C)[nH]c(C)c2C(=O)N2CCCC2)cc(OC)c1OC	86	2	3	-2	15	-5
COC(=O)c1ccccc1N=Nc1c(N)n[nH]c1N	87	11	91*	0	2	-6
CN(C)Cc1c(O)ccc2[nH]cnc12	100	0	-2	-4	-2	-10
CC(=O)N1CCC(C(=O)N2CCN(S(=O)(=O)c3cccs3)CC2)CC1	111	-11	-2	2	37*	13
COc1ccc(CN2CC[C@H]3C=CC[C@@H](C(=O)NCCc4ccccc4)[C@H]3C2=O)cc1OC	92	/	/	-3	24*	-6
COc1ccc(C(=O)n2nc(C)c(Br)c2C)cc1	104	1	-10	3	17	2
COC(=O)c1ccc(NC(=S)NC2CCCCC2)cc1	110	5	3	-7	-2	-10
COc1ccc(C2NC(=O)C(C#N)=C(S)N2c2ccccc2)cc1OC (stereo not drawn)	87	1	94*	3	-12	-4
Cc1ccc(-c2nnn(C/C(N)=N/O)n2)cc1	103	2	-1	-3	5	-8
CCN1CCN(C(c2cccs2)C(C)NC(=O)c2ccccc2F)CC1 (stereo not drawn)	107	-13	-9	-5	25*	-6
CC1CC(C)CN(C(=O)CSCC(=O)Nc2nc(-c3cccs3)cs2)C1 (stereo not drawn)	90	-2	99*	-5	-1	-9
O=C(c1ccc2c(c1)C(=O)N(Cc1ccco1)C2O)N1CCOCC1 (stereo not drawn)	100	11	87*	-2	9	-5
O=C1CCCN2N=C(SCC(=O)Nc3ccccc3C(F)(F)F)SC2=N1	110	-1	-5	1	10	-4
Fc1ccc(-c2n[nH]c(=S)n2/N=C/c2c[nH]c3ccccc23)cc1	115	10	40	-3	-2	-6
Cc1ccc(OCCCC(=O)N(C)CC(=O)Nc2ccccc2Br)cc1	114	/	-12	7	-9	-4
O=C(O)c1cc(-c2cc(C(=O)O)c3ccccc3n2)ccc1O	/	/	/	/	-10	/
CN(c1ccccc1)c1ccc(/C=N/N2CCOCC2)cc1	110	3	99*	0	2	-5
CCN(CCNC(=O)c1ccc(CSc2nc3ccncc3[nH]2)cc1)c1ccccc1	101	7	98*	-2	-3	-6
Cc1ccc(C(=O)CSC2=NC(N)=C(C#N)C3(CCCCC3)C2C(N)=O)cc1 (stereo not drawn)	110	6	97*	-2	-5	-6
COc1cc(C(=O)NCc2nnc(SCC(=O)Nc3cc(C)cc(C)c3)o2)cc(OC)c1OC	104	-12	97*	-1	13	2
O=C(OCC(=O)N1CCCc2ccccc21)c1cccc(C(F)(F)F)c1	104	/	/	0	-8	3

Assay outcomes (PubChem BioAssay)
